TEAD-YAP inh – TEAD-YAP interaction inhibition; HEK-TIYL cells, TEAD-Gal4/YAP UAS-luciferase luminescence; hit rate 1.4% among 640,000; inhibition, % at 9.12 µM; AID 1259422; in the data active = inhibition above about 32%;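 note: 0% = median of test compound wells and 100% = reference inhibitor wells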
GPR151 activ – human GPR151 activation | PathHunter beta-arrestin GPR151 cells, luminescence | activation, % at 11.2 µM | hit rate 1% among 650,000 | AID 1508602; in the data active = activation above about 4.9%;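 note: 0% = median of compound wells and 100% = cells with positive control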
Target sequence (Q8TDV0 whole entry, looked up): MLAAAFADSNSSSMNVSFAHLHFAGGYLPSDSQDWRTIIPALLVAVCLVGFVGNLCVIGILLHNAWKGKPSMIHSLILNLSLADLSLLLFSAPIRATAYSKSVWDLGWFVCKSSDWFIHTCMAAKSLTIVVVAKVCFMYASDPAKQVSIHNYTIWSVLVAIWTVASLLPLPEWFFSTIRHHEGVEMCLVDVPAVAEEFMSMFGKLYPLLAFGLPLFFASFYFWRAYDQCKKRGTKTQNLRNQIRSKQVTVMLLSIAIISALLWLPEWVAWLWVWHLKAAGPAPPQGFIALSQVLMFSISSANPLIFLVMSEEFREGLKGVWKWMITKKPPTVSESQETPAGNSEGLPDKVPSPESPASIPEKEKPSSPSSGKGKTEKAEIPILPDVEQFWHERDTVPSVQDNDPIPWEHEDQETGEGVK
FBW7 act – activators of human E3 ligase FBW7. Q969H0. AlphaScreen FBW7–phospho-cyclin E peptide binding, activator screen. normalized activity (activation), % at 26.1 µM. hit rate 0.13% among 650,000. AID 1259310; in the data active = normalized activity above about 1.9%;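 note: purified mutant Fbw7 with reduced substrate affinity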
MITF inh – blocks human microphthalmia-associated transcription factor; AlphaScreen MITF homodimerization, bead proximity signal; inhibition, % at 2.6 µM; hit rate 0.91% among 650,000; in the data active = inhibition above about 50%;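 note: 0% = vehicle wells with protein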
Numbers without * were called inactive. An excerpt weighted towards active compounds, which were near 3.5% of everything screened.

SMILES | TEAD-YAP inh | GPR151 activ | FBW7 act | MITF inh
CCCSc1nnc(Sc2nnnn2-c2ccccc2)s1 | 56* | 1 | 0 | 3
COc1ccccc1C1=NOC(C(=O)NCc2cccs2)C1 (stereo not drawn) | 41* | 0 | 0 | -4
COc1cc(CC(=O)OCC(=O)c2ccc(Br)cc2)cc(OC)c1OC | 59* | 1 | 0 | 1
CCOC(=O)c1[nH]c(C)c(C(=O)Nc2ccccc2C)c1C | 44* | -1 | 0 | -5
COc1cccc(-n2c(SCC(=O)Nc3ccccc3OC)nnc2-c2cccnc2)c1 | -4 | 0 | 0 | -7
COc1ccc(OCC(=O)Nc2cc([N+](=O)[O-])ccc2O)cc1 | 90* | -7 | 0 | -1
O=S(=O)(NCc1ccncc1)c1cccc(Cl)c1Cl | 35* | -1 | 0 | 17
COc1ccc(-c2nc3ncnc(Nc4ccc(NC(C)=O)cc4)c3[nH]2)cn1 | 12 | 0 | 0 | 22
Cc1cc(C)c(Nc2nc(=O)c3cccnc3s2)c([N+](=O)[O-])c1 | -2 | -1 | 0 | -3
CC(=O)Nc1ccc(NC(=O)c2cccc(N3CCN(c4ccccn4)CC3)n2)cc1 | 36* | 1 | 0 | -10
COc1ccc(CNCc2c(C(=O)O)n(Cc3cccc(F)c3)c3ccccc23)cc1 | 8 | 0 | 0 | 3
O=C(N/N=C\c1ccc([N+](=O)[O-])o1)c1ccccc1-n1cccc1 | 49* | 3 | 0 | 12
O=C(/C=C/c1ccc2c(c1)OCO2)N1CCN(C2=NN=C(c3ccccc3)CS2)CC1 | -12 | -1 | -1 | -2
COc1cc(-c2cn[nH]c2)cc2c(=O)[nH]c([C@@H](N)Cc3cccc(F)c3)nc12 | 68* | 0 | -1 | -3
Nc1nc2cc3c(cc2cc1C(=O)Nc1ccccc1)OCO3 | 42* | 0 | 0 | 6
CC(=O)N(C1=C(N(C)C)C(=O)c2ccccc2C1=O)c1cccc(F)c1 | 95* | -7 | -1 | 13
COC(=O)c1cnn2c(C)c(Cc3ccc(F)cc3)c(C)nc12 | 36* | 1 | 0 | -1
NC(=O)CN1CCN(C(=O)c2ccco2)CC1 | 0 | 0 | 0 | -6
CC(C)OC(=O)C1CC=CCC1C(=O)N1C=Cc2ccccc2C1C#N (stereo not drawn) | 16 | 0 | 0 | 1
COc1ccc(NC(=O)NC(=O)c2c(Cl)ccc(Cl)c2OC)cc1 | 38* | -2 | 0 | -1
Oc1ccccc1C(Nc1nccs1)c1ccc2cccnc2c1O (stereo not drawn) | 24 | 2 | -2 | 41
CC(=O)Oc1cccc(N2Cc3ccccc3C2=O)c1 | 73* | -5 | 0 | -2
COc1cccc(C2=CC(c3cccc(OC)c3)n3nnnc3N2)c1 (stereo not drawn) | 56* | 1 | 0 | -3
COc1ccc(OC)c(C2CC(=O)c3c([nH]c(C(=O)OCC4CCCO4)c3C)C2)c1 (stereo not drawn) | 1 | 2 | 0 | 10
Oc1oc(-c2ccccc2)nc1C1=NCCC1 | -50 | -3 | 0 | -4
SMILES | TEAD-YAP inh | GPR151 activ | FBW7 act | MITF inh
CCOC(=O)C(=CNc1cccnc1)C(=O)OCC | 1 | -1 | 1 | 4
CN1CCN(Cc2cc([N+](=O)[O-])c3cccnc3c2O)CC1 | 7 | 0 | 0 | 76*
COC(=O)CSC1=C(C#N)C(c2ccc(C)o2)CC(=O)N1 (stereo not drawn) | 56* | 1 | 0 | 7
CCn1c(C(C)NC(=O)c2ccc(Cl)cc2Cl)n[nH]c1=S (stereo not drawn) | 7 | 0 | 0 | 5
COc1ccc(C2C=C(c3ccc(F)cc3)Nc3ncnn32)cc1OC (stereo not drawn) | 12 | 0 | 1 | 14
Cc1cc(C(C)(C)C)ccc1OCCOCCN1CCN(C)CC1 | -5 | 0 | 0 | 49
COc1ccc(-c2cnn3ccc(NCCO)nc23)cc1OC | 57* | 0 | 0 | -4
Cc1ccc(C(=O)Nc2ccc3c(c2)OCCO3)cc1 | 0 | 1 | 0 | -19
Cc1nc(C)n(-c2ccc(Nc3cc(-c4nn(-c5ccc(C#N)cc5)cc4-c4ccccc4)ccn3)cc2)n1 | 42* | -2 | 1 | 18
COc1ccc(C2CC(=O)C3=C(C2)NC(C)=C(C(=O)OC(C)C)C3c2ccc(F)cc2)cc1OC (stereo not drawn) | 42* | 0 | 0 | -14
COc1ccc(/C=N/NC(=O)c2ccccc2O)cc1Cn1cc([N+](=O)[O-])cn1 | -8 | -1 | 0 | 0
COc1cc2nc(-c3ccc(N(C)C)cc3)n(C)c2cc1OC | -71 | 0 | 0 | 3
COc1ccccc1N1CCN(c2ncc(C(=O)Nc3ccc(F)c(Cl)c3)c3ccccc23)CC1 | 1 | 1 | 0 | -27
CC(C)c1ccc(NC(=O)c2ccc(N(C)C)cc2)cc1 | -46 | 0 | 1 | 6
Cc1nc2c(-c3ccccc3)cnn2c(N)c1-c1ccccc1 | 90* | 1 | 0 | 0
Clc1cccc(-c2cnn3c(N4CCOCC4)ccnc23)c1 | 77* | -2 | 0 | 18
CC(=O)N(Cc1ccc(F)cc1)C1=C(NCCc2ccccc2)C(=O)c2ccccc2C1=O | 60* | 2 | 0 | 15
Cc1cc(-n2c(/C=C/c3ccc(C(C)(C)C)cc3)nc3ccccc3c2=O)ccc1Br | -1 | -1 | 0 | 10
O=C(CSc1nc2ccccc2[nH]1)Nc1ccc(Br)cn1 | 76* | 2 | 0 | -13
Cc1ccccc1CN1C(=O)CSc2ccc(C(=O)N3CCN(c4ccccn4)CC3)cc21 | 45* | 3 | 0 | 4
NS(=O)(=O)c1ccc(N/N=C/c2ccc(O)c(O)c2O)c([N+](=O)[O-])c1 | 2 | 3 | 0 | 70*
COc1cc2ccccc2cc1C(=O)Nc1ccc(S(N)(=O)=O)cc1 | -26 | -1 | 0 | 3
CN1C(=O)CC(C(=O)O)SC1=Nc1ccc(I)cc1 (stereo not drawn) | -1 | 1 | 0 | -5
COc1ccc(CCNC(=O)CCn2c(SCC(=O)NCCc3ccccc3)nc3ccccc3c2=O)cc1OC | -10 | 0 | 0 | -11
CN(C)CCOc1cc(-c2cn[nH]c2)ccc1NC(=O)[C@@H]1COc2ccccc2O1 | 8 | -1 | 0 | -2
NC(=O)c1ccc(NC(=O)COC(=O)CN2C(=O)C3CCCCC3C2=O)cc1 (stereo not drawn) | -2 | 2 | 0 | 3
CC(N=C1NS(=O)(=O)c2ccccc21)C(=O)NNC(=O)c1ccc2c(c1)OCO2 (stereo not drawn) | -5 | 0 | 0 | -4
COc1ccc(N2C(=O)CSC2c2cccc(F)c2)c(OC)c1 (stereo not drawn) | 3 | -1 | 0 | -25
CC1=CC(C)(C)N(C(=O)c2ccc(NS(C)(=O)=O)cc2)c2ccc(C)cc21 | 59* | 1 | 0 | 2

Source: PubChem BioAssay
